# Measurements taken from PubChem BioAssay (EPA / NIEHS).
# Calls of active or inactive are those of the source. The calls were made as follows: active = hit-call score of the fitted dose curve at least 0.9, where 1 is the maximum; inactive = score below 0.9.
# Experiment: ATG_CRE_CIS: Attagene CIS-FACTORIAL HepG2 Assay for human cAMP Responsive Element (CRE) binding protein 3 (AID 2282926)
# Details: HepG2 CRE cis-reporter, Attagene multiplexed mRNA; actives raise or lower the signal
# Method: ATG_CIS is a cell-based, multiplexed-readout assay that uses HepG2, a human liver cell line, with measurements taken at 24 hours after chemical dosing in a 24-well plate.ATG_CRE_CIS is one of 52 assay component(s) measured or calculated from the ATG_CIS assay. It is designed to make measurements of mRNA induction, a form of inducible reporter, as detected with fluorescence intensity signals by Reverse transcription polymerase chain reaction (RT-PCR) and Capillary electrophoresis technology.Data from the assay component ATG_CRE_CIS was analyzed into 1 assay endpoint. This assay endpoint, ATG_CRE_CIS, was analyzed with bidirectional fitting relative to DMSO as the negative control and baseline of activity. Using a type of inducible reporter, measures of mRNA for gain or loss-of-signal activity can be used to understand the reporter gene at the transcription factor-level as they relate to the gene CREB3. Furthermore, this assay endpoint can be referred to as a primary readout, because this assay has produced multiple assay endpoints where this one serves a reporter gene function. To generalize the intended target to other relatable targets, this assay endpoint is annotated to the dna binding intended target family, where the subfamily is basic leucine zipper.
# Human liver HepG2 cells are transiently transfected with multiple reporter transcription units (MRTUs) in 6-well plates using FuGene 6 reagent (Roche; 3 ml FuGene/1 mg DNA). The MRTU constructs are regulated by a cis-regulating element (promoter). […] A major difference between the CIS and TRANS system is that in CIS activities of endogenous TFs are measured, whereas the TRANS assay evaluates changes in activities of exogenous, chimeric NR-Gal4 proteins. […] At the end of 24 hour incubation, total RNA was isolated using TriZol reagent (Invitrogen). The isolated RNA is then reverse-transcribed using oligo(dT) primer and Mo-MLV reverse transcriptase (Invitrogen) with DNAse I (Ambion) treatment for 30 min. The one-tenth of the produced cDNA was amplified by PCR using Taq DNA polymerase (Invitrogen) and two reporter sequence-specific primers. The PCR products were fluorescently labeled by primer extension with 6-arboxyfluorescein (6-FAM) 5'-labeled reporter sequence-specific primer (2 min at 95 C, 20 s at 68 C and 10 min at 72 C) and these products were digested with 5U of HpaI (New England Biolabs) for 2h at 37 C. The fragments were purified using Qiaquick PCR columns (Qiagen), analyzed on an ABI 3130xL genetic analyzer (Applied Biosystems) with peak positions identified by using a set of X-rhodamine (ROX)-labeled MapMarker1000 molecular weight standards (BioVentures). The raw capillary electrophoresis data was processed using Attagraph software (Attagene).
Structure (SMILES),outcome,AC50
O=S(=O)(O)c1ccccc1C=Cc1ccc(-c2ccc(C=Cc3ccccc3S(=O)(=O)O)cc2)cc1,inactive,
COC(=O)c1cc(Cl)ccc1[N+](=O)[O-],inactive,
CCCCOCCOC(=O)COc1nc(Cl)c(Cl)cc1Cl,inactive,
O=C(c1ccc(O)cc1)c1ccc(O)cc1O,inactive,
O=C1CCCC1,inactive,
SCCc1cnccn1,inactive,
CCCCCCC1(C)CCC(=O)O1 (stereo not given),inactive,
O=C(C=Cc1ccccc1)OCc1ccccc1,inactive,
C=C(C)C(=O)OCCO,inactive,
CCCCCCCCC(=O)OCC,inactive,
CC(=O)OCC(=O)[C@@]12N=C(C)O[C@@H]1C[C@H]1[C@@H]3CCC4=CC(=O)C=C[C@]4(C)[C@H]3[C@@H](O)C[C@@]12C,inactive,
CC(=O)Nc1nnc(S(N)(=O)=O)s1,inactive,
CCCCCCOC(=O)C(C)CC (stereo not given),inactive,
FC(F)=C(F)OC(F)(F)C(F)(F)C(F)(F)F,inactive,
Cc1ccc(C2OC[C@@H]3OC(c4ccc(C)cc4)O[C@H]([C@H](O)CO)[C@@H]3O2)cc1 (stereo not given in full),inactive,
c1ccc(CCCc2ccncc2)cc1,inactive,
CCCc1ccc(OC)cc1,inactive,
C=C(C)c1cccc(C(C)(C)N=C=O)c1,inactive,
NC(=O)NNC(N)=O,inactive,
CC(C)(C)C1CCCCC1=O (stereo not given),inactive,

Structure (SMILES),outcome,AC50
CCCCCCCCCCCCCCCC(=O)OCC,inactive,
COC(=O)/C=C/C(C)=C\C=C\C(C)=C\C=C\C=C(C)\C=C\C=C(C)\C=C\C(=O)O,inactive,
Nc1ccc(Cl)cc1Cl,inactive,
CCCC(C)CCC(C)=O (stereo not given),inactive,
O=c1[nH]c(=O)c2[nH]c(=O)[nH]c2[nH]1,inactive,
CCN(Cc1cccc(S(=O)(=O)O)c1)c1ccc(C(=C2C=CC(=[N+](CC)Cc3cccc(S(=O)(=O)[O-])c3)C=C2)c2ccccc2)cc1,inactive,
O=C(C(Cl)Cl)N1CCOC12CCCCC2,inactive,
CO[Si](CCC1CCC2OC2C1)(OC)OC (stereo not given),inactive,
CC1(C)[C@H]2CC[C@]1(C)C(=O)C2,inactive,
CC1OC1C1CCC2(C)OC2C1 (stereo not given),inactive,
O=C1CCCCCN1SSN1CCCCCC1=O,,147 µM (active)
Cc1cccc(N)n1,inactive,
OC1CCCCCCCCCCC1,inactive,
N=c1ccn2c(n1)O[C@H]1[C@H](O)[C@@H](CO)O[C@H]12,inactive,
Cc1ccc(N/N=c2\c(=O)cc/c(=N/Nc3ccc(S(=O)(=O)O)cc3)c2=O)c(C)c1,inactive,
CCCCCc1ccc(Cl)cc1,inactive,
C=C[Si](OC(C)=O)(OC(C)=O)OC(C)=O,inactive,
O=C1CCCC(=O)O1,inactive,
CC(C)(C)c1n[nH]c(=O)n(N)c1=O,inactive,
O=C(O)c1ccccc1Nc1cccc(C(F)(F)F)c1,inactive,
